# Results from PubChem BioAssay AID686940 (The Scripps Research Institute Molecular Screening Center, 2013).
# The whole screen tested about 370,000 compounds, of which about 2,600 (0.7%) were called active. Only a selection was taken, and actives are over-represented in it overall. A number with no mark means an inactive call.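 Rule for the calls: active = inhibition above a per-plate cutoff, mean inhibition of test wells between control levels plus 3 SD (cut at about 38% in these data); inactive = the rest.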
# Target: COUP transcription factor 2 (Homo sapiens) (UniProt P24468)
# Assay: NR2F2 transcriptional activity inhibitors, primary screen, cell-based, luciferase reporter, HEK293T, luminescence (AID 686940);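 note: cells cotransfected with COUP-TFII expression vector driving the NGFI-A reporter; 0% = median of COUP-TF2 test wells and 100% = reporter-only cells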
# Settings: HEK293T NGFI-A luciferase reporter, at 8.6 µM, active compounds read high
# Chain of COUP transcription factor 2 (Homo sapiens) (P24468 whole entry, looked up): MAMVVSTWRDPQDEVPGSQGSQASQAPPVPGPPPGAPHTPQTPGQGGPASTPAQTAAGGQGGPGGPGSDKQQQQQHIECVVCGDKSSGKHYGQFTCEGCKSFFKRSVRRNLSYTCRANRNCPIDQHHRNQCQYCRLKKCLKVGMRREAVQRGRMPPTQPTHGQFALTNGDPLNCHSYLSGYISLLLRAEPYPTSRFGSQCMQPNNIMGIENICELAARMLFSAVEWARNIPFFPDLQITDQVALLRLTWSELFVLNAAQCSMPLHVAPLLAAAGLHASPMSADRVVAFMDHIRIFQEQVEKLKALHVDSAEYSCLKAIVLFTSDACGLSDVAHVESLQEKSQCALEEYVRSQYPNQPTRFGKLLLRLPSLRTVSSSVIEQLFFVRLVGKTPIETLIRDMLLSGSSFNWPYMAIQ
row,Structure (SMILES),inhibition
1,Cc1cc(C)nc(NC(=S)N2CCN(c3ccc(C(F)(F)F)cn3)CC2)c1,22.9%
2,Cc1ccc(OCCCC(=O)N2CCOCC2)c(C)c1,-6.33%
3,Cc1cc(C(=O)COc2ccccc2Cl)c(C)n1C1CC1,-24.6%
4,CCn1c(NCCc2ccc(OC)c(OC)c2)nc2c1c(=O)n(C)c(=O)n2C,-1.49%
5,Cc1nc(C(=O)NCc2ccccc2)sc1C1(C)CC(c2cccnc2)=NO1 (stereo unspecified),37.6% (active)
6,CN1C(=O)c2cc(NS(C)(=O)=O)ccc2OC[C@@H]2O[C@@H](CC(=O)NCc3ccc(-c4ccccc4)cc3)CC[C@H]21,-21.8%
7,CCSc1nsc(NC(=O)Nc2cccc(C(C)=O)c2)n1,17.5%
8,Cc1cc(NS(=O)(=O)c2ccc(NC(=O)CSc3nnc(-c4ccc(C(C)(C)C)cc4)n3Cc3ccco3)cc2)nc(C)n1,1.48%
9,FC(F)(F)c1cccc(NC(=S)OC2CCC23CCC(c2ccccc2)CC3)c1 (stereo unspecified),-0.26%
10,Cc1ccc(Cn2cc(CN3[C@@H](C)COc4cc(Br)ccc4S3(=O)=O)nn2)cc1,7.53%
11,COc1ccc(C(=O)Nc2nc(-c3ccc(S(=O)(=O)N4CCOCC4)cc3)cs2)cc1,70.8% (active)
12,O=S1(=O)c2c(cccc2N2CCSCC2)Oc2ccccc2CN1Cc1cn(Cc2ccc(F)cc2)nn1,-4.53%
13,CN(Cc1cccnc1)C(=O)c1cc(COc2ccc3ncccc3c2)on1,64.7% (active)
14,Cc1ccc(C(=O)N(Cc2ccccn2)CC2CCCO2)cc1 (stereo unspecified),-9.77%
15,CCCCC(=O)N[C@@H]1CC[C@@]23CCCN2C(=O)CCC[C@H]3[C@H]1C,-2.57%
16,C=C(C)C1CC23C(=O)C4(C(=O)c5ccccc5)C[C@@]5(C)CCC(CC2C1(C)C)(C4=O)C35OC (stereo partly specified),-4.41%
17,CCOC(=O)C1CCN(C(=O)C(C)(C)NC(=O)Nc2ccc(F)c(F)c2)CC1,-2.96%
18,CN(C)S(=O)(=O)c1cccc(C(=O)N/N=C\c2ccco2)c1,2.18%
19,CC(=O)OCCN1CCCC12CCC(c1ccccc1)CC2 (stereo unspecified),-6.1%
20,CN(C)[C@H]1CCN(c2cccc3c2S(=O)(=O)N2CC[C@H](C2)O3)C1,-16.6%
21,CC(=O)Nc1cccc(NC(=O)c2ccc3c(c2)CCN3S(C)(=O)=O)c1,-21%
22,Cc1ccccc1NC(=O)COC(=O)c1ccc(Sc2ncn[nH]2)c([N+](=O)[O-])c1,13.4%
23,N#C[C@]1(S(=O)(=O)c2ccccc2)C[C@@H]2ON=C(c3cccc(Br)c3)[C@@H]2C1,52.9% (active)
24,CCCC[C@H]1C2CC(OC(=O)NCc3ccccc3)C(C2)[C@H]2CCCCN21 (stereo partly specified),2.27%
25,O=C(Nc1ccc(F)cc1)Nc1nnc([C@H]2C[C@H](O)[C@@H](CO)O2)s1,-2.93%
26,O=C(CNC(=O)c1ccccc1)OC(C(=O)Nc1cc([N+](=O)[O-])ccc1F)c1ccccc1 (stereo unspecified),1.21%

row,Structure (SMILES),inhibition
1,CCOC(=O)C1=C(C)NC2=C(C(=O)CC(C)(C)C2)C1c1ccc2c(c1)OCO2 (stereo unspecified),13.2%
2,Cc1ccc(C2=CCN(C)C(=O)N2c2ccc(Cl)cc2)cc1,-1.56%
3,Cc1nc(CNS(=O)(=O)c2cc([N+](=O)[O-])ccc2C)cs1,-13.5%
4,O=C(NCc1cccc(C(F)(F)F)c1)c1cccc(S(=O)(=O)N2CCN(Cc3ccccc3)CC2)c1,-3.7%
5,COc1ccc(CSc2nnc(SCC(=O)Nc3ccccc3C(F)(F)F)s2)cc1,-6.32%
6,c1coc(CCNc2ncnc3ccc(-c4ccc5c(c4)OCO5)cc23)c1,-3.64%
7,O=C(c1c(F)cccc1Cl)N1CCN(S(=O)(=O)c2ccc3c(c2)OCCCO3)CC1,18%
8,OCCCNc1nccc(-c2cc(Nc3cccc(Cl)c3)ncn2)n1,44.6% (active)
9,CCC(CO)Nc1cccc2c1S(=O)(=O)N(Cc1cn(Cc3ccccc3C(F)(F)F)nn1)Cc1ccccc1O2 (stereo unspecified),-2%
10,CCOC(=O)CNc1nc(Cl)nc(Nc2ccc(OC)cc2OC)n1,9.09%
11,Fc1ccc2[nH]c3c(N4CCSCC4)ncnc3c2c1,45.2% (active)
12,COC(=O)c1cccc(Cn2ccc3ccc(-c4ccc5ccn(C(=O)C6CCCCC6)c5c4)cc32)c1,-12.6%
13,O=C(CN1C(=O)c2ccccc2S1(=O)=O)N1CCc2ccccc21,57.8% (active)
14,C[C@@H]1C[C@@H]2O[C@H]2/C=C\C=C\C(=O)Cc2c(Cl)c(O)cc(O)c2C(=O)O1,61.7% (active)
15,O=C(Nc1ccccc1C(=O)N1CCOCC1)c1ccc(CSc2ccccc2)cc1,6.62%
16,COc1ccc(C(=O)OCCN2CCN(C3CN(Cc4cn(Cc5ccccc5F)nn4)S(=O)(=O)C3)CC2)cc1OC (stereo unspecified),18.4%
17,CCOC(=O)[C@]12CCCCC/C=C\1N(Cc1ccc(OC)cc1)C(=O)[C@H]2CC(=O)NCc1ccc(C)o1,-9.71%
18,COc1ccc(-n2c(SCC(=O)Nc3ccc4cn[nH]c4c3)nnc2-c2cccnc2)cc1,9.8%
19,COc1cc(CCC(=O)Nc2ccncc2Cl)cc(OC)c1OC,-12.9%
20,CCCCCCCCn1c2c(c(=N)c3c1CCC3)CCCC2,84.5% (active)
21,COc1ccc(NS(=O)(=O)c2cc(NC(=O)c3ccc(S(=O)(=O)N(C)C)cc3)ccc2N2CCOCC2)cc1,9.06%
22,CCOc1ccc(N(CC(=O)Nc2c(C)n(C)n(-c3ccccc3)c2=O)S(=O)(=O)c2ccc(Cl)s2)cc1,-10%
23,C=CCN1C(=O)[C@@H](CC(=O)NCCCOCCCC)[C@]2(C(=O)OCC)CCCCC/C=C/12,-5.26%
24,CC(C)(C)OC(=O)NCCc1ccccc1/C=C/S(=O)(=O)NCc1ccc(F)cc1,13.2%
25,Cn1nccc1C(=O)NC1CCCc2c1cnn2-c1ccccc1F (stereo unspecified),63.7% (active)
